NS1 inh – qHTS Assay for Inhibitors of Influenza NS1 Protein Function; actives 0.4% (n = 270,000); Potency, µM (top dose mostly 46.1 µM); calls by dose curve; note: actives are rising curves; nearly all actives have a fitted effect of over 50% in size
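S. cerevisiae expressing influenza A NS1, grown in glucose, washed, then diluted 1:100 into pH 6.0 -URA galactose medium with 23 nl compound. Growth recovery read as OD600; NS1-free strain serves as control.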
LmPK inh – qHTS Assay for Inhibitors of Leishmania Mexicana Pyruvate Kinase (LmPK); Q27686; actives 0.37% (n = 290,000); purified LmPK, Kinase-Glo ATP luminescence, 1 h; AID 1721, 2009; Potency, µM (top dose mostly 57.5 µM), most hits filed as inhibitors
Target sequence (Q27686 whole entry, looked up): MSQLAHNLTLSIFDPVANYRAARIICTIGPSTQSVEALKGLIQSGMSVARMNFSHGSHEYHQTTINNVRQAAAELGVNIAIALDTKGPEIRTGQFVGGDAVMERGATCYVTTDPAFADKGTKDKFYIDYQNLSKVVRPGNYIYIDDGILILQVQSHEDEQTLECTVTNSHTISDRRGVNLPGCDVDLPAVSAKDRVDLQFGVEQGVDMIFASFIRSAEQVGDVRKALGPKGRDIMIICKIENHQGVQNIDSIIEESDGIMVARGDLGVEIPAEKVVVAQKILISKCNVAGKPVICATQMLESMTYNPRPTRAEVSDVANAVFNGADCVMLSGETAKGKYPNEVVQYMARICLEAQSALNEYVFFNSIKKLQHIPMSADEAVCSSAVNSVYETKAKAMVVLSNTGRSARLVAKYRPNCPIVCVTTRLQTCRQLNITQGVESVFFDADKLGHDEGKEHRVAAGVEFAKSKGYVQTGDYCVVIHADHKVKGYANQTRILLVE
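Purified LmPK (0.1 nM) with 0.5 mM PEP and 0.1 mM ADP in imidazole buffer pH 7.2 with MgCl2/KCl, 1 h at room temperature. ATP formed was read by luciferase luminescence and normalized to no-enzyme and uninhibited controls.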
TbPYK inhibitor – qHTS of Trypanosoma Brucei Inhibitors; AID 624173, 2012; Potency, µM (series often up to 76.8 µM), usual class: inhibitors; actives 0.12% (n = 410,000); pyruvate kinase (Trypanosoma brucei), Q57TT1; TbPYK enzyme, Kinase-Glo Plus ATP luminescence, 45 min; note: nearly all actives have a fitted effect of over 50% in size
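TbPYK + substrate in 50 mM TEA pH 7.2, 100 mM KCl, 10 mM MgCl2, 0.05% BSA, 0.01% Tween-20; cpd pinned; ADP 130 uM final; 45 min RT; Kinase-Glo Plus 10 min; luminescence endpoint.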
CHX counter – Cycloheximide Counterscreen for Small Molecule Inhibitors of Shiga Toxin; cell reporter, cycloheximide protein synthesis inhibition counterscreen; max response, %; actives 12% (n = 300,000); in the data active = max response mostly above about 13%, no sharp cut-off; inactive = mostly below about 14%; note: read at 38.3 µM for the half of the compounds with a filed dose
SARS PLpro yeast – qHTS of Yeast-based Assay for SARS-CoV PLP; S. cerevisiae expressing SARS-CoV PLpro, growth rescue; actives 0.19% (n = 330,000); AID 485353, 2010; Potency, µM (highest dose often 32.9 µM), hits mostly activators; calls by dose curve; note: nearly all actives have a fitted effect of over 55% in size
Shiga toxin inh – A qHTS for Small Molecule Inhibitors of Shiga Toxin. Vero cells, Shiga toxin protein synthesis inhibition reporter. inhibition, % at 38.7 µM. actives 9.2% (n = 290,000). AID 2315, 2010; in the data active = inhibition mostly above about 28%, no sharp cut-off; inactive = mostly below about 43%
Numbers stand for hits; 0 = inactive; ? = inconclusive; - = no result shown; + = active, no number; [ ] = another dose, or the depositor's remark. The full list was thinned out, with hits kept by preference. Unless noted, calls come from the whole dose curve; as a rule, active = well fitted curve in the direction sought with a large enough effect; inconclusive = small, poorly fitted or top-dose-only effect, or another doubt; inactive = no such curve, though single readings can be large; an effect the other way counts as inactive or inconclusive.

SMILES	NS1 inh	LmPK inh	TbPYK inhibitor	CHX counter	SARS PLpro yeast	Shiga toxin inh
O=C(Nc1c(-c2ccccc2)nc2ncccn12)c1cc2ccccc2oc1=O	?	0	0	35.7	0	0
O=C(Nc1cccnc1)c1cc(-c2ccc(Cl)cc2Cl)on1	0	0	0	28	0	63
COc1cccc(/C=N/Nc2snc(SC)c2C#N)c1O	0	0	0	72	0	69
Cc1c(C(=O)OCC(=O)N2CC(C)CC(C)C2)oc2ccccc12 (configuration not stated)	-	-	0	-	0	-
Cc1ccnc(NC(=O)c2ccc3c(c2)C(=O)N(CC2CCCO2)C3=O)c1 (configuration not stated)	0	0	0	24	0	62
COc1ccc(C)cc1NC(=O)c1nn(-c2ccccc2)cc1OC	0	0	0	0	0	0
Cc1cc(C)n2c(SCC(C)C)nnc2n1	0	0	0	0	0	0
O=C(NCc1cccs1)c1cc(-c2cccs2)on1	0	0	0	41	0	87
CC1CN(C(=O)c2cccc(COc3ccc(Br)cc3)c2)CC(C)O1 (configuration not stated)	0	0	0	57.6	0	12.8
Cn1ncc([N+](=O)[O-])c1C(=O)Nc1ccc(-c2ccccc2)cc1	0	0	0	13	0	-
Cc1ccc(C(=O)Nc2nccc(-c3cccs3)n2)cc1	0	0	0	28	0	0
O=C(/C=C/c1ccco1)NC(=S)Nc1ccccc1N1CCOCC1	0	0	0	0	0	0
O=C(NCCc1ccccn1)c1n[nH]c(=O)c2ccccc12	0	0	0	0	0	0
COc1cccc(NC(=O)CSc2nc(N)cc(N)n2)c1	0	0	0	0	0	0
Nc1nc2c(s1)CCc1c-2cnn1-c1ccccc1	0	14µM	?	46	0	151
COc1c(O)c(O)c2oc(-c3ccccc3)cc(=O)c2c1OC	0	0	0	0	0	0
CCC(=O)N/C(=N/c1nc(C)cc(C)n1)Nc1ccc(OC)cc1	0	0	0	0	0	0
O=C(Nc1cccc(C(F)(F)F)c1)c1cc(-c2ccc(Cl)cc2)on1	-	-	0	-	-	-
COCC(=O)N1CCC2(CC1)CN(c1ccc(-c3ccccc3)cc1)C2	-	-	0	-	-	-
CC(=O)c1cccc(NC(=O)NCc2cccnc2)c1	0	0	0	0	-	0
Cc1c(C(=O)Nc2cccc(Cl)c2)c2ccccn2c1CCc1ccncc1	0	0	0	0	0	37
O=C(OCc1nnc(-c2ccccc2)o1)c1cc([N+](=O)[O-])ccc1Cl	-	0	0	0	0	0
COc1ccc(OC)c(C(C)NC(=O)C(C)n2cc([N+](=O)[O-])cn2)c1 (configuration not stated)	-	-	0	-	0	-
O=C(O)C(Cc1c[nH]c2ccccc12)N1Cc2ccccc2C1=O (configuration not stated)	0	0	0	27.9	0	41.6
O=C(/C=C/c1ccc(F)cc1)N1CCN(c2ncccn2)CC1	-	0	0	24	0	71
SMILES	NS1 inh	LmPK inh	TbPYK inhibitor	CHX counter	SARS PLpro yeast	Shiga toxin inh
CC(=O)Nc1ccc2nc(N)sc2c1	-	-	0	-	-	-
CCN1C[C@@H]2[C@@H]3C(=O)N(Cc4ccccc4)C(=O)[C@@H]3[C@](Cc3ccccc3)(C1=O)N2C(=O)c1ccc(C(C)(C)C)cc1	-	-	0	-	-	-
Cn1cnnc1SCC(=O)Nc1ccc2nc(SCc3ccccc3Cl)sc2c1	0	0	0	19	0	+
CCCCOC(=O)Nc1cccc(C(C)=O)c1	0	0	0	23	0	72
Cn1c(=O)c2c(nc(N3CCOCC3)n2Cc2cccc(Br)c2)n(C)c1=O	-	-	0	-	-	-
S=c1[nH]nc(-c2ccc(Cl)cc2)n1Cc1ccccc1	0	12.6µM	?	0	?	0
Cc1ccc2c(COC(=O)c3c(C)noc3C)cc(=O)oc2c1	-	0	0	0	0	0
COc1cc(OC)cc(-c2c(-c3cccs3)c3cc(-c4ccc(OC)c(OC)c4)ccc3n2C)c1	-	-	0	-	0	-
CCN(CC)CCN1C(=O)C(=O)/C(=C(/O)c2cccc(OC)c2)C1c1ccccn1 (configuration not stated)	0	0	0	15	0	0
Clc1ccccc1N=C1NN=C(c2cccs2)CS1	-	0[11.5 µM]	0	53	0	98
O=C(Nc1ccccc1[N+](=O)[O-])c1cncc(Br)c1	-	0	0	28	0	0
C(=N\N=C\c1cccnc1)/c1cccnc1	0	0	0	40	0	26
Cc1ccc2cccc(NC(=O)c3ccc(-c4ccc(Cl)cc4Cl)o3)c2n1	-	-	0	-	-	-
CC(=O)c1cccc(NC(=O)c2onc(C)c2Cl)c1	0	0	0	17	0	0
CC(C)CC(=O)Nc1ccc2nn(-c3ccccc3)nc2c1	0	0	0	66	0	53
Cc1ccc(-n2ncc(C(=O)NCCc3ccccc3)c2C2CCN(C(=O)OC(C)(C)C)CC2)c(C)c1	-	-	0	-	-	-
O=C(CSc1nnc(NC(=O)c2ccc3c(c2)OCO3)s1)NCc1ccco1	0	0	0	23	0	0
COc1ccc(C(=O)N=c2sc3ccccc3n2C)cc1	0	0	0	53	0	107
CC1CCN(S(=O)(=O)c2ccc3nc(NCc4ccccc4)ccc3c2)CC1	-	-	0	-	-	-
COc1cc(CNc2ncnc3c2ncn3[C@H]2CN(Cc3ccco3)C[C@@H](CO)O2)cc(OC)c1OC	-	-	0	-	-	-
O=C(NCCc1ccccc1)c1cnc2n(c1=O)CCS2	-	0[11.5 µM]	0	34.4	0	110.9
COc1ccc(CNC(=O)CSc2nc(-c3ccc(OC)c(OC)c3)cc(C(F)(F)F)n2)cc1	-	-	0	-	-	-
O=C(Nc1ccc2oc(-c3ccccc3F)nc2c1)c1ccc2c(c1)OCCO2	0	0	0	28	0	72
COC(=O)Cc1ccc(NC(=S)N2CCCC(C)C2)cc1 (configuration not stated)	0	0	0	40.6	0	0
Cc1cccc(OCC(=O)Nc2ncn[nH]2)c1C	0	0	0	11.3	0	0
SMILES	NS1 inh	LmPK inh	TbPYK inhibitor	CHX counter	SARS PLpro yeast	Shiga toxin inh
Cc1cc(C)cc(NC(=O)N2CCC(C(N)=O)(N3CCCCC3)CC2)c1	-	-	0	-	-	-
O=C(COC(=O)CNC(=O)c1ccccc1)Nc1ccc(S(=O)(=O)N2CCOCC2)cc1	-	0	0	0	0	0
O=[N+]([O-])c1ccc(/C=N/Nc2nc3ccccc3o2)cc1	0	0	0	31	0	48
Cc1ccc(C(=O)CSc2ccccn2)cc1	0	0	0	46	0	113
Cc1cccc(/C=C2\CCC(=C3SCCCS3)C2=O)c1	0	?	0	44.4	0	79.9
COc1cccc(/C=N/n2c(=O)[nH]c3ccccc32)c1OC	0	0	0	38.5	0	41.7
COc1cc(C)c(NC(=S)Nc2ccc(C)c(Cl)c2)cc1OC	0	0	0	0	0	0
